Screens deposited in PubChem by University of Kansas High Throughput Screening Laboratory.
Sampled rows, rich in hits. Any-hit rate of the full collection: about 3.5%.
Pf apPOL block – Pf-apPOL inhibitors, biochemical, fluorescence; Plasmodium falciparum apicoplast DNA polymerase (apPOL); Recombinant Pf-apPOL, molecular beacon fluorescence, 1.5 h; inhibition, % at 10 µM; 210,000 compounds, 0.25% hits; AID 1794808, 2022
mHTT CaM bind – mutant huntingtin-calmodulin interaction inhibitors – biochemical, AlphaScreen, primary screen; P42858; AlphaScreen His-mHTT/GST-CaM binding, luminescence; inhibition, % at 15 µM; 190,000 compounds, 3.6% hits
Of the large screens only hits and unclear results are named; the others gave an inactive call; ! = not active in a repeat. No stated cut-off is given here; in the data, active means inhibition above about 50%; inactive means the rest.

CCN1CCC2(CC1)N=C(c1ccc(C)cc1C)CC(c1cc(Cl)ccc1O)N2 (centres undefined)	mHTT CaM bind 89.6
N=C1S/C(=C\c2ccc(-c3cccc(C(F)(F)F)c3)o2)C(=O)N1c1nonc1N	mHTT CaM bind 56
COCCCN1COc2ccc3c(C)c(-c4ccccc4)c(=O)oc3c2C1	none
COc1ccccc1C(=O)N1CCCN(C2CCN(Cc3ccc(F)cc3)C2=O)CC1 (centres undefined)	none
COc1cc(/C=C2/C(=O)ON=C2C)ccc1OCC(C)C	none
COCC(=O)Nc1ccc(-c2nc3ccc(C)cc3s2)cc1	none
COc1ccc(CC(=O)N2CCc3cn(C)c4cccc(c34)C2)cc1	mHTT CaM bind 57.2
COc1cc(C(=O)Nc2ccc(-c3nc4cc(Cl)ccc4o3)cc2)cc(OC)c1OC	none
Cc1ccc(SCCN2CCN(CCc3ccccc3)CCC2=O)cc1	none
CCNC(=O)N1CCC(c2nc(C)ccc2C(=O)N2CCc3ccccc3C2)CC1	none
CCc1ccccc1NC(=O)N1CCC(c2nc3cccnc3n2CC)C1 (centres undefined)	none
COCCCN1C(=O)c2ccc(C(=O)Nc3ccc(Cl)cc3Cl)cc2C1=O	none
CC(=O)Nc1ccc(C(=O)NCc2cccc(F)c2)c(N2CCOCC2)c1	none
CCCCCCSc1nnc(-c2ccco2)c(-c2ccco2)n1	mHTT CaM bind 90
COc1cccc(C2=NN(C(=O)CN3CCOCC3)C(c3ccccc3F)C2)c1 (centres undefined)	none
COc1ccc(OC)c(NC(=O)c2c(NC(=O)CNCc3ccccc3)sc3c2CCC3)c1	none
Cc1nc(C)c2c(n1)N(CCCOC1CCN(C)CC1)C(=O)CC2	none
Cc1cc(NS(=O)(=O)c2ccc(Cl)cc2)ccc1O	none
CN(CC(=O)N1N=C(c2cccs2)CC1c1ccccc1)C(=O)C1CCCC1 (centres undefined)	none
Cc1nc2nc(SCC(=O)NCC3CCCO3)nn2c(C)c1Cc1c(F)cccc1Cl (centres undefined)	mHTT CaM bind 70.0
[N-]=[N+]=N[C@@H](CCN1CC[C@H](NC(=O)OCc2ccccc2)CCC1=O)c1ccccc1	none
CC1=C/C(=C/c2ccc(-c3ccc(C)cc3)o2)C(=O)O1	mHTT CaM bind 85.0
CCOc1ccccc1C(=O)Nc1cccc(C(C)=O)c1	none
Cc1nc2c(ccc3nc(NC(=O)c4ccc(Cl)s4)sc32)s1	none
CC(=O)N(C)CC(=O)N1N=C(c2ccc(C)c(C)c2)CC1c1ccccc1 (centres undefined)	mHTT CaM bind 53.8
O=C(c1nc(-c2cccc(F)c2)n2c1CCCCC2)N1CCN(c2ccccc2)CC1	mHTT CaM bind 78
O=C(Cn1cc([N+](=O)[O-])nc1[N+](=O)[O-])Nc1cc(Oc2ccccc2)cc([N+](=O)[O-])c1	mHTT CaM bind 51
COc1ncccc1CNC(=O)c1ccc(F)cc1F	none
COc1cccc(CN2CCC(C(=O)N3CCN(c4cccc(C)c4C)CC3)CC2)c1OC	none
NC(=NO)C1CSc2ccccc2C1=O (centres undefined)	none (no result: mHTT CaM bind)
Cc1ccnc(N2CCCC(C(=O)NCCCN3CCN(C)CC3)C2)n1 (centres undefined)	none
O=C1NC2(CCN(C(=O)NCCc3ccccc3)CC2)Nc2cc(Cl)ccc21	none
COc1cccc(CN2CCc3c([nH]c4ccccc34)C2)c1OC	none
COc1cc(/C=C2\C(=O)NN(c3ccc(C)c(C)c3)C2=O)cc([N+](=O)[O-])c1O	none
O=C(CN1CCN(CC(=O)Nc2ccc(F)cc2F)CC1)Nc1ccccc1F	none
Cc1ncc(CO)c2cc(C(=O)Nc3ccccc3Cl)c(=Nc3ccccc3)oc12	none
O=[N+]([O-])c1ccc(N2CCc3ccccc32)c([N+](=O)[O-])c1	mHTT CaM bind 56.0
Cc1cccc(CNC(=O)c2nn(C)c3c2CN(C(=O)COc2ccc(F)cc2)CC3)c1	mHTT CaM bind 63
Cc1ccc(-c2nc3ccccc3o2)cc1NC(=O)c1ccc([N+](=O)[O-])c(C)c1	none
CCCCN(C)C(=O)c1cc2c(s1)CCN(C(=O)c1ccc(C)cc1)C2	none
O=C(Nc1nnc(C2CC(=O)N(c3ccccc3)C2)o1)c1cccs1 (centres undefined)	mHTT CaM bind 55.5
CCN1CCC2(CC1)N=C(c1ccc3c(c1)OCO3)CC(c1cc(Cl)ccc1O)N2 (centres undefined)	none
CC1(C)CC(=O)C2=C(C1)OC(N)=C(C#N)C2c1ccc(-c2ccccc2)cc1 (centres undefined)	none
NS(=O)(=O)c1ccc(NC(=O)CC2Sc3ccc(C(F)(F)F)cc3NC2=O)cc1 (centres undefined)	none
CCCN(CCO)Cc1cc(OC)c(OC)cc1[N+](=O)[O-]	none
O=C(NCc1ccccc1)N1CCCC2(C1)Nc1ccccc1NC2=NC1CCCC1 (centres undefined)	mHTT CaM bind 100
CC(=O)Nc1ccc(C(=O)NCc2cccc(F)c2)c(N2CCCCC2)c1	mHTT CaM bind 65
O=C1CC[C@@H](O)CCN1CC[C@H](Sc1ccccc1)c1ccccc1	none
CCCCNC(=O)c1cnn2c(C)c(Cc3ccc(F)cc3)c(C)nc12	none
CCCOc1ccc(CN2CCCC2c2cc(C)on2)cc1OCC (centres undefined)	none
COc1ccc(-c2ccc(=O)n(C(C)C(=O)Nc3ccon3)n2)cc1 (centres undefined)	none
Cc1ccc(C2CCCN2C(=O)Cc2ccc(F)cc2)cc1 (centres undefined)	none
CCOc1ccc(C2=C(CN3CCOCC3)C(c3ccccc3)c3ccccc3O2)cc1 (centres undefined)	none
Cc1nc2c(C(=O)N3CCCCC3)cnn2c(C)c1Cc1ccccc1Br	none
Cc1nc(-c2ccncc2)nc2c1CCC(=O)N2Cc1ccncc1	none
CCC(=O)N1CCCC(c2ccnc(Nc3cccc(C)c3)n2)C1 (centres undefined)	mHTT CaM bind 57
C[C@H](c1ccccc1)N1C[C@H](COCc2ccccc2)Oc2cc(N3CC[C@H](O)C3)ccc2S1(=O)=O	mHTT CaM bind 72
O=C(CCCc1ccccc1)Nc1cccc([N+](=O)[O-])c1	none
CC(C)c1ccc(CN2CC(C(=O)Nc3ccccc3)CC2=O)cc1 (centres undefined)	none
O=S(=O)(c1ccc(Cl)cc1)c1ccc(Cl)c(Cl)c1	none
COc1ccc(C2=NOC(C(=O)Nc3ccc4c(c3)OCO4)C2)cc1OC (centres undefined)	mHTT CaM bind 55
CC(C)CN1CCc2nc(N3CCOCC3)nc(Oc3ccccc3F)c2C1	none
CC1(C)CC(=O)C2=C(C1)OC(N)=C(C#N)C2c1cn(-c2ccccc2)nc1-c1ccc(Cl)cc1 (centres undefined)	mHTT CaM bind 100.2
COc1ccc(N2CCN(C(=O)C34CC5(C)CC(C)(CC(C)(C5)C3)C4)CC2)cc1	mHTT CaM bind 54
C[C@@]12CCC=C[C@H]1[C@H](c1ccc(C(F)(F)F)cc1)N(Cc1ccccc1)C2=O	mHTT CaM bind 82.8
Cc1ccc(NC(=O)Nc2ccc(C(F)(F)F)cn2)cc1Cl	none (no result: mHTT CaM bind)
CCSc1nnc2c(n1)OC(c1cc3c(cc1[N+](=O)[O-])OCO3)Nc1ccccc1-2 (centres undefined)	mHTT CaM bind 53
CCOc1ccc(-n2ccn3cc(-c4ccc(C)cc4)nc3c2=O)cc1	none
COc1ccc(NC(=O)C2CC(=O)N(CCc3c[nH]c4ccc(F)cc34)C2)c(OC)c1 (centres undefined)	none
CC(=O)c1ccc(NS(=O)(=O)c2cc(S(=O)(=O)c3ccccc3)ccc2C)cc1	none
